FH mod – Identification of activators of human fumarate hydratase by quantitative high-throughput screening. Potency, µM (doses to about 79.9 µM), inactives show at the highest dose activity change, negative = inhibition, hits mostly inhibitors. FH coupled MDH/diaphorase resazurin fluorescence, 15 min. 54,000 compounds, 0.22% hits; note: potency is the fitted concentration of half-maximal effect; % is set by controls: 0 for no effect and ±100 for the full control effect; the screen sought activators but most active calls are inhibition curves; nearly all actives have a fitted effect of over 45% in size
GPR32 ag – agonists of human resolvin D1 receptor DRV1 (GPR32); O75388; CHO-K1 GPR32 beta-arrestin PathHunter luminescence, 90 min; zero percent set by DMSO-only wells; activation, % at 76.9 µM; 48,000 compounds, 2.5% hits;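 active = activation of at least 60% and not above a set upper limit, about 1 call in 100 departs from these limits; inconclusive = activation of 40% to 60%, or above that upper limit; inactive = activation under 40%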; note: 0% is about no effect
Target sequence (O75388 whole entry, looked up): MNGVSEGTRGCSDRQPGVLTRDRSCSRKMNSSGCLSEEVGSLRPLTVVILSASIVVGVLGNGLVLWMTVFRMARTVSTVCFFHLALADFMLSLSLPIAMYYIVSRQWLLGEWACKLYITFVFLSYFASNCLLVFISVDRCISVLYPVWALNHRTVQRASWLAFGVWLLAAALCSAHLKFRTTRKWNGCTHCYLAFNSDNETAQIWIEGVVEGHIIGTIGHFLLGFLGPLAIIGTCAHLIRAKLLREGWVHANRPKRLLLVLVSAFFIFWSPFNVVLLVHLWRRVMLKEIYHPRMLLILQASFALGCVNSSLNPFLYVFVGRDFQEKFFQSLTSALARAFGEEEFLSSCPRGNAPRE
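PathHunter enzyme-fragment complementation, CHO-K1 GPR32 stable line; 2,500 cells/well, overnight attach; cpd 90 min 37 °C 5% CO2; detection reagent 1 h RT; chemiluminescence. DMSO = EC0.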
HTT-AS promoter – activators of huntingtin-antisense promoter activity; HEK293 HTT-AS promoter firefly luciferase reporter, 24 h; response scale: percent change from vehicle, -100% = no light; Potency, µM (highest dose often 57.5 µM), for inactives: at the highest dose activity change, positive = activation, actives largely listed as activators; 48,000 compounds, 0.24% hits; AID 1508624; note: potency is the fitted concentration of half-maximal effect; nearly all actives have a fitted effect of over 55% in size
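HEK293 luciferase promoter-reporter cells (2,500/well) plated 24 h, then compounds added at up to 57.5 uM final for 24 h at 37 °C. Firefly luminescence by Dual-Glo, normalized to vehicle (0%) and zero RLU (-100%).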
HTT promoter inh – inhibitors of huntingtin promoter activity. Potency, µM (top dose mostly 57.5 µM), inactives show at the top dose activity change, negative = inhibition, usual class: inhibitors. HEK293 HTT promoter firefly luciferase reporter, 24 h. 48,000 compounds, 0.93% hits; note: potency is the fitted concentration of half-maximal effect; nearly all actives have a fitted effect of over 50% in size
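HEK293 cells carrying firefly luciferase reporters were seeded at 2,500 per well in Opti-MEM and cultured for 24 h. They were then treated with compounds at up to 57.5 uM final for 24 h at 37 degrees C before Dual-Glo luminescence readout.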
NTMT1 inhibitor – NTMT1 methyltransferase inhibition; NTMT1 MTase-Glo SAH luminescence, purified enzyme; Potency, µM (top dose mostly 114 µM), for the others: at the top dose activity change, negative = inhibition, most hits filed as inhibitors; 59,000 compounds, 2.5% hits; AID 1645870;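 note: potency is the fitted concentration of half-maximal effect; plate controls were DMSO vehicle for no effect and no enzyme for full effect; nearly all actives have a fitted effect of over 65% in size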
Target sequence (Q9BV86 whole entry, looked up): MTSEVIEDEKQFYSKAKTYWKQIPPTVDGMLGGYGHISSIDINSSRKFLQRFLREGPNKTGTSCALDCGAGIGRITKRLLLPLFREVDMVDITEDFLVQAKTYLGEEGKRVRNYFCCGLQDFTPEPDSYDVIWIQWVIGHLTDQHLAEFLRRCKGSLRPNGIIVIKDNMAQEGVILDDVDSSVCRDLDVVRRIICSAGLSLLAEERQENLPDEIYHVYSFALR
* = called active by the depositor; ! = not confirmed by another sample; [ ] = dose if it differs, or a comment. Compounds with a hit are over-represented: about 4.7% of the library has one in this group of screens. Unless noted, calls come from the whole dose curve; as a rule, active = well fitted curve in the direction sought with a large enough effect; inconclusive = small, poorly fitted or top-dose-only effect, or another doubt; inactive = no such curve, though single readings can be large; an effect the other way counts as inactive or inconclusive.

What do the screens show for `CCc1ccc(-c2nc(CSCC(=O)NCc3ccc(C)cc3)c(C)o2)cc1`?
FH mod: -29%; GPR32 ag: -26; HTT-AS promoter: -58%; HTT promoter inh: inconclusive; NTMT1 inhibitor: 0%

Results for COc1cccc(NC(=O)CNC(=O)Cn2c(C)cc3ccccc3c2=O)c1 ?
FH mod: -9%; GPR32 ag: -4; HTT-AS promoter: -2%; HTT promoter inh: -7%; NTMT1 inhibitor: -4%

How did Cc1oc(-c2cccc(Cl)c2)nc1CS(=O)(=O)CC(=O)NCc1ccccc1Cl do in these assays?
FH mod: 3%; GPR32 ag: 19; HTT-AS promoter: -18%; HTT promoter inh: -12%; NTMT1 inhibitor: 89µM*

Results for O=C(O)[C@H](Cc1ccc(Nc2nccc3ccncc23)cc1)NC1=C(Br)C(=O)C12CCCCC2 ?
FH mod: -19%; NTMT1 inhibitor: -2%[57.5 µM]

How did Cc1ccc(NC(=O)Cn2cc(S(=O)(=O)NC(C)C)c(S(=O)(=O)NC(C)C)c2)cc1Cl do in these assays?
FH mod: inconclusive; GPR32 ag: 69*; HTT-AS promoter: -7%; HTT promoter inh: inconclusive; NTMT1 inhibitor: 5%

How did COc1ccc(CNc2oc(-c3ccc(COc4ccccc4C)o3)nc2C#N)cc1 do in these assays?
FH mod: -16%; GPR32 ag: -28; HTT-AS promoter: -64%; HTT promoter inh: 20µM*; NTMT1 inhibitor: -3%

Results for CC(C)Oc1ccc2c(=O)c(-c3ccccc3)coc2c1 ?
FH mod: -5%[53.3 µM]; GPR32 ag: 15; HTT-AS promoter: 0.86µM*!; HTT promoter inh: 24%; NTMT1 inhibitor: 4%[57.5 µM]

Results for CC(C(O)/C=C/C(C)(C)O)C1CCC2(C)C3C(=O)C=C4C(CCC(O)C4(C)C)C3(C)CCC12C (centres undefined) ?
FH mod: 1%[53.3 µM]; NTMT1 inhibitor: 7%[29.8 µM]

How did Cc1ccccc1Sc1ccc(/C=C2\SC(=S)NC2=O)cc1[N+](=O)[O-] do in these assays?
FH mod: 28µM*; NTMT1 inhibitor: 25µM*

How did CCOC(=O)N1CCC(NC(=O)c2ccc3c(c2)N(Cc2cccc(C)c2)C(=O)c2ccccc2S3(=O)=O)CC1 do in these assays?
FH mod: -29%; GPR32 ag: -9; HTT-AS promoter: -34%; HTT promoter inh: -34%; NTMT1 inhibitor: 18%

How did Cc1ccc(-n2c(=O)c3ccc(C(=O)NCc4ccco4)cc3n(CC(=O)Nc3ccccc3C(F)(F)F)c2=O)cc1 do in these assays?
FH mod: 4%; GPR32 ag: 2; HTT-AS promoter: -16%; HTT promoter inh: inconclusive; NTMT1 inhibitor: 8%

How did CCCS(=O)(=O)c1c(S(=O)(=O)CCC)c2cc(C(C)(C)C)ccn2c1C(=O)c1ccccc1 do in these assays?
FH mod: -25%; GPR32 ag: -17; HTT-AS promoter: -84%; HTT promoter inh: 25µM*; NTMT1 inhibitor: 10%

What do the screens show for `CCOc1ccc(C(=O)c2cn(CC(=O)Nc3cc(OC)cc(OC)c3)c3ccc(F)cc3c2=O)cc1`?
FH mod: -7%; GPR32 ag: -1; HTT-AS promoter: -48%; HTT promoter inh: inconclusive; NTMT1 inhibitor: 79µM*

How did Cc1ccc(-c2nc3sc(CCNC(=O)c4ccco4)c(C)n3n2)cc1 do in these assays?
FH mod: -23%; GPR32 ag: 65*; HTT-AS promoter: -11%; HTT promoter inh: -21%; NTMT1 inhibitor: 2%

Results for CCOc1ccc(C(=O)c2cn(CC(=O)Nc3ccc(C)c(C)c3)c3ccc(OCC)cc3c2=O)cc1 ?
FH mod: -12%; GPR32 ag: 11; HTT-AS promoter: -9%; HTT promoter inh: -24%; NTMT1 inhibitor: -4%

What do the screens show for `CCSc1nn(CC(=O)Nc2cccc(Cl)c2)c(N)c1S(=O)(=O)c1ccc(OC)cc1`?
FH mod: inconclusive; GPR32 ag: inconclusive; HTT-AS promoter: -29%; HTT promoter inh: inconclusive; NTMT1 inhibitor: 3%

How did CC(C)c1ccc(NC(=O)N2CCN(c3ccc(Cl)c(Cl)c3)CC2)cc1 do in these assays?
FH mod: -21%; GPR32 ag: -14; HTT-AS promoter: -42%; HTT promoter inh: 32µM*; NTMT1 inhibitor: 6%

How did O=C1CCCC2=C1C(c1ncccc1C(F)(F)F)N=C(Nc1nc3ccccc3o1)N2 (centres undefined) do in these assays?
NTMT1 inhibitor: 5%

Results for Cc1cn(C)c(CC(=O)N2CCN(c3cccc(C(F)(F)F)c3)CC2)c1C(=O)O ?
FH mod: -8%; GPR32 ag: 1; HTT-AS promoter: -21%; HTT promoter inh: inconclusive; NTMT1 inhibitor: -7%

What do the screens show for `CCOC(=O)c1ccc(NS(=O)(=O)c2cc(Br)cc3c2N(C(C)=O)C(C)C3)cc1` (centres undefined)?
FH mod: -6%; GPR32 ag: -4; HTT-AS promoter: -52%; HTT promoter inh: 16µM*; NTMT1 inhibitor: -1%

What do the screens show for `Cc1[nH]nc(C(F)(F)F)c1Cc1sc2c(c1C(=O)N1C[C@](C)(O)CO1)c(=O)n(C)c(=O)n2C(C)C`?
FH mod: 4%; NTMT1 inhibitor: 5%

Results for Cc1cc(N2CCN(C)CC2)nc2ccc(NC(=O)Nc3ccc(Cl)cc3)cc12 ?
FH mod: -5%; GPR32 ag: 118*; HTT-AS promoter: 4%; HTT promoter inh: 23%; NTMT1 inhibitor: -2%

Results for CC1(C)CCCC2(C)c3c4c(c(=O)oc(=O)c3=CCC12)=CCC1C(C)(C)CCCC41C (centres undefined) ?
FH mod: 1%[53.3 µM]; NTMT1 inhibitor: 16%[29.8 µM]

How did CS(=O)(=O)Nc1ccc(-c2nc3ccccc3s2)cc1 do in these assays?
FH mod: -9%; GPR32 ag: 100*; HTT-AS promoter: inconclusive; HTT promoter inh: 0%; NTMT1 inhibitor: -12%

How did CCC(=O)N1c2ccccc2CC1C(=O)NCCN1CCN(c2ccccc2F)CC1 (centres undefined) do in these assays?
FH mod: -2%; GPR32 ag: 8; HTT-AS promoter: -12%; HTT promoter inh: -18%; NTMT1 inhibitor: 15%

How did Cc1ccc(-c2nc(CS(=O)(=O)CC(=O)NCc3ccc(Cl)cc3)c(C)o2)cc1 do in these assays?
FH mod: 0%; GPR32 ag: -2; HTT-AS promoter: -10%; HTT promoter inh: 4%; NTMT1 inhibitor: -4%

What do the screens show for `O=C(NCc1cccc(Cl)c1)c1ccc2nc(N3CCCCC3)sc2c1`?
FH mod: inconclusive; GPR32 ag: -9; HTT-AS promoter: -38%; HTT promoter inh: inconclusive; NTMT1 inhibitor: -3%

How did CCCC(=O)Nc1cccc(-c2cn3cccnc3n2)c1 do in these assays?
FH mod: -14%; GPR32 ag: 13; HTT-AS promoter: 35%; HTT promoter inh: 31%; NTMT1 inhibitor: 0%

How did CCc1ccc(-c2nc(CS(=O)CC(=O)NCc3ccc(F)cc3)c(C)o2)cc1 (centres undefined) do in these assays?
FH mod: -1%; GPR32 ag: -15; HTT-AS promoter: -44%; HTT promoter inh: inconclusive; NTMT1 inhibitor: 89µM*
